Outcome and Potency data for 29 molecules are collected here from PubChem BioAssay (Tox21).

Unmarked numbers belong to inactive results. Inconclusive results are not listed. The source made the active and inactive calls. Unless noted, the call rests on the fitted dose curve.

Experiment [1] addresses Estrogen receptor (Homo sapiens) (UniProt P03372). The experiment is described as follows: qHTS assay to identify small molecule agonists of the estrogen receptor alpha (ER-alpha) signaling pathway in the presence of an antagonist (AID 1259383). Further: top concentration of the series differs between compounds; nearly all actives have a fitted effect of over 15% in size. The essentials:
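Luciferase luminescence (ONE-Glo, 30min at room temperature) measured in VM7Luc4E2 cells after 22hr compound exposure at 15 concentrations, with 10.0nM ICI-182,780 final present; cells express endogenous ER-alpha and carry four EREs upstream of luciferase.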
A general note: In qHTS, concentration-response curves come from the screen itself.

Experiment [2] can be described thus: qHTS assay to identify small molecule agonists or antagonists of the thyroid stimulating hormone receptor (TSHR) signaling pathway - wild type cell line counter screen (AID 1259384). The essentials:
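Counter screen in untransfected Hek293: compounds (15-point titration, triplicate) plus phosphodiesterase inhibitor Ro20-1724 added after 18 h plating; 30 min RT. Intracellular cAMP via competitive d2/cryptate immunoassay, 1 h incubation.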

Experiment [3] concerns the target Thyrotropin receptor (Homo sapiens) (UniProt P16473). The experiment is described as follows: qHTS assay to identify small molecule antagonists of the thyroid stimulating hormone receptor (TSHR) signaling pathway (AID 1259385). Further: nearly all actives have a fitted effect of over 20% in size. The essentials:
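Antagonist mode: compound-treated TSHR-expressing HEK293 cells were stimulated with 1.5 ng/mL TSH (final) in presence of Ro20-1724 for 30 min at RT. HTRF cAMP detection after 1 h; each compound tested at 15 concentrations, triplicate.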

Experiment [4] can be described thus: qHTS assay to identify small molecule agonists of the estrogen receptor alpha (ER-alpha) signaling pathway in the presence of an antagonist - cell viability counter screen (AID 1259386; active means well fitted curve in the direction sought with a large enough effect in the repeat runs; an effect the other way counts as inactive or inconclusive;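 further: series mostly up to about 92 µM; cells exposed to compounds for 22 h at 37 °C before the viability read; nearly all actives have a fitted effect of over 30% in size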). The method in brief:
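Read-out: CellTiter-Fluor fluorescence after 1hr reagent incubation, measured in the same wells as the luciferase readout. VM7Luc4E2 cells were exposed to 15 compound concentrations with 10.0nM ICI-182,780 for 22hr at 37C.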

Experiment [5] has as its target Progesterone receptor (Homo sapiens) (UniProt P06401). The experiment is described as follows: qHTS assay to identify small molecule agonists of the progesterone receptor (PR) signaling pathway (AID 1346784). Further: nearly all actives have a fitted effect of over 30% in size. Further: potency means the concentration at half of the fitted maximal effect. The method in brief: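 Agonist mode, quantitative HTS format in a HEK 293T line expressing a UAS-controlled beta-lactamase reporter; 16 hr compound exposure at 37C in 2% charcoal-stripped FBS, then LiveBLAzer B/G FRET fluorescence.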

Experiment [6] has the same target. In words: qHTS assay to identify small molecule antagonists of the progesterone receptor (PR) signaling pathway (AID 1346795; active means well fitted inhibition curve with a large enough effect in the signal ratio in the repeat runs, not every such curve was filed as active; the % refers to the signal ratio; further: potency means the concentration at half of the fitted maximal effect). The essentials: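 HEK293T PR-UAS-bla reporter cells in charcoal-stripped serum (2%) received compound after a 6 hr settling period, followed by R5020 agonist at 1 nM final; 16 hr incubation preceded the FRET substrate step and fluorescence measurement.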

Experiment [7] can be described thus: qHTS assay to identify small molecule antagonists of the progesterone receptor (PR) signaling pathway - cell viability counter screen (AID 1346798; active means well fitted curve in the direction sought with a large enough effect in the repeat runs; an effect the other way counts as inactive or inconclusive; further: nearly all actives have a fitted effect of over 50% in size; further: potency means the concentration at half of the fitted maximal effect). The method in brief:
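Same-well multiplex: after 16 hr at 37C with compound and R5020 stimulation, HEK293T cells carrying a UAS-bla reporter received LiveBLAzer substrate (2 hr RT), then CellTiter-Glo (30 min RT) for luminescent viability.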

Experiment [8] can be described thus: qHTS assay to identify small molecule agonists of the progesterone receptor (PR) signaling pathway - cell viability counter screen (AID 1346799). Further: nearly all actives have a fitted effect of over 45% in size. The method in brief: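 Counter screen for cytotoxicity: compound-treated PR-UAS-bla HEK293T cells (16 hr, 37C, 5% CO2) were assayed with CellTiter-Glo, luminescence measured after 30 min at room temperature.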
Experiment [9] can be described thus: qHTS assay to identify small molecule antagonists of the estrogen receptor beta (ER-beta) signaling pathway - cell viability counter screen (AID 1259382; active means well fitted curve in the direction sought with a large enough effect in the repeat runs; an effect the other way counts as inactive or inconclusive;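 further: HEK293T cells carrying ER-beta-UAS-bla reporter stimulated with estradiol; series mostly up to about 92 µM; nearly all actives have a fitted effect of over 55% in size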). The method in brief:
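Luminescent ATP read-out (CellTiter-Glo, 30 min, RT) taken in the same wells as the bla reporter assay. HEK293T ER-beta-UAS-bla cells in 2% charcoal-stripped FBS were exposed to compounds with 1nM E2 for 16 hr at 37C.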

Chain of Progesterone receptor (Homo sapiens) (P06401 whole entry, looked up): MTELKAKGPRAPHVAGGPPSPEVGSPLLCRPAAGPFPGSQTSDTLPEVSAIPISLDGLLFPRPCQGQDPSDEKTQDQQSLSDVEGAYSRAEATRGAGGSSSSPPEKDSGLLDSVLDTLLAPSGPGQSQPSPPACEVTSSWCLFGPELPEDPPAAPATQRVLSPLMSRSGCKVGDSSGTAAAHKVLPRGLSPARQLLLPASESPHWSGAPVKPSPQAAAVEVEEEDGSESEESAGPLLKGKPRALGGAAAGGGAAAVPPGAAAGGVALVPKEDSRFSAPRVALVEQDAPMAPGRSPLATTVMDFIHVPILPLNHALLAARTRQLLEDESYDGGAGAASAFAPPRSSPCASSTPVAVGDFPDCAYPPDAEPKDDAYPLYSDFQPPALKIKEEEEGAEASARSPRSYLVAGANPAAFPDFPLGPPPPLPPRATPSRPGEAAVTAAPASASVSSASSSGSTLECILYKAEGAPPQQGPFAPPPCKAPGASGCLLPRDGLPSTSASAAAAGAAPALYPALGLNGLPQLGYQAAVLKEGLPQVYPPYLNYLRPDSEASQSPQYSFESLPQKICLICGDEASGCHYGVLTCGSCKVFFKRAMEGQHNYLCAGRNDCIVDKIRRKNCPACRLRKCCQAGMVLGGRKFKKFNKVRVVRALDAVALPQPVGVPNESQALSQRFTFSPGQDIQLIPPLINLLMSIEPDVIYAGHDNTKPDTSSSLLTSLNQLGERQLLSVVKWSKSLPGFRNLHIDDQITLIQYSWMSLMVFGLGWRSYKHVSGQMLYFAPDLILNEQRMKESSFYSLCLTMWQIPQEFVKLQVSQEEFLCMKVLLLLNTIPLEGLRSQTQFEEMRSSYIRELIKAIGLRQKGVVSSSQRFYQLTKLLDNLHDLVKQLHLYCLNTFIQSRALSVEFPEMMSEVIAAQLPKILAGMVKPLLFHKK
Chain of Thyrotropin receptor (Homo sapiens) (P16473 whole entry, looked up): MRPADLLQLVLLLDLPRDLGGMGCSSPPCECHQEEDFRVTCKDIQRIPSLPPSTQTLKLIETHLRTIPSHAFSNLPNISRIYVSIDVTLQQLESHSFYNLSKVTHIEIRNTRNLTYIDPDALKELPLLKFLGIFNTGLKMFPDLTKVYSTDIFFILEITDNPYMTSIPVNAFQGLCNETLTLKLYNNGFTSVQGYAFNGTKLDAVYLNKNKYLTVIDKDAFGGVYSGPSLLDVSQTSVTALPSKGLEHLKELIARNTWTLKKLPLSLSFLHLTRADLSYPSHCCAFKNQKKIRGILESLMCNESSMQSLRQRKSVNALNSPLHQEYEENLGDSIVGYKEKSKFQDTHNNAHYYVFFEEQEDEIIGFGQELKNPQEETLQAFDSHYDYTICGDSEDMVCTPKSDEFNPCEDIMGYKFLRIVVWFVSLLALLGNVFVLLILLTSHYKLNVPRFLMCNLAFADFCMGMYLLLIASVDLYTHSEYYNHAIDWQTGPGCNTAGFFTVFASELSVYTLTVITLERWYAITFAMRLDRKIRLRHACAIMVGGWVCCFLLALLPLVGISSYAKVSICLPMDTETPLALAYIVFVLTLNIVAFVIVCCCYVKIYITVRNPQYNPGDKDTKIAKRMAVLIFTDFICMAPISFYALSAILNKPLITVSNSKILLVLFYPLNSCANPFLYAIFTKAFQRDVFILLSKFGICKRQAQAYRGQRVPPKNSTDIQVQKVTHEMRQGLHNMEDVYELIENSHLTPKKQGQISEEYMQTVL
Chain of Estrogen receptor (Homo sapiens) (P03372 whole entry, looked up): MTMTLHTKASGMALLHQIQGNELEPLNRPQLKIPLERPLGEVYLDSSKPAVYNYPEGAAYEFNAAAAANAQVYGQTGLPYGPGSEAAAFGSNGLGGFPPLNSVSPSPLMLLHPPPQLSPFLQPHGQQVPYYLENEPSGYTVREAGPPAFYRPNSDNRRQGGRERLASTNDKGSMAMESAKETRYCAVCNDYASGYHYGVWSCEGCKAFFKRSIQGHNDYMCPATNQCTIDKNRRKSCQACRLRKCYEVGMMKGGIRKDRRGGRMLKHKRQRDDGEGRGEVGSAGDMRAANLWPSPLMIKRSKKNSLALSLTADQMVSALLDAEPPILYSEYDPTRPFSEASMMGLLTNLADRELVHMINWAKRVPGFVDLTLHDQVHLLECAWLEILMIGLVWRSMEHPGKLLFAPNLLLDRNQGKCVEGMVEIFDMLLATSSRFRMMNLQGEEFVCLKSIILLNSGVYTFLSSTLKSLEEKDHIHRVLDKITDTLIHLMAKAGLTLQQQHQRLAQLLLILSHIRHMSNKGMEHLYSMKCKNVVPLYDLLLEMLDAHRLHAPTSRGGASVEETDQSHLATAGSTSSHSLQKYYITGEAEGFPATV

Consider `Nc1ccc(S(=O)(=O)NC(=O)c2ccccc2)cc1`, for which the outcome in experiment [1], in experiment [2] and in experiment [3] was inactive. Further, the Potency entry in experiment [4], in [5] and in [6] was “inactive” each time.
For the molecule `CN(C)CCOCCN(C)CCO`, the result in experiment [1], in experiment [2] and in [3] was inactive. In addition, the Potency entry in [4], in experiment [5], in experiment [6] and in experiment [7] was “inactive” in each case.
For `Cc1cccc(NC(=S)N(C)C)c1`, the outcome in experiment [2] and in experiment [3] was inactive. Moreover, the Potency result in experiment [4] and in experiment [8] was “inactive” in each case. Moreover, the Potency in experiment [7] was 30.6 µM (active).
On to `C1CCN2C[C@@H]3C[C@@H](CN4CCCC[C@@H]34)[C@H]2C1`, for which the call in experiment [9] was inactive. Moreover, the Potency entry in [4], in [5], in experiment [6] and in experiment [8] was “inactive” in each case.
`C=CC(C)(O)CC/C=C(\C)CC` (centres undefined): the outcome in [1], in experiment [2] and in experiment [3] was inactive. Further, the Potency entry in experiment [4], in [5], in experiment [6], in [7] and in experiment [8] was “inactive” throughout.
With `CCCCOC(=O)C(=O)OCCCC`, the Potency entry in experiment [4], in experiment [5], in experiment [6] and in [8] was “inactive” throughout.
For the molecule `Cc1ccccc1N1CCN(CCc2nnc3n2CCCC3)CC1`, the result in experiment [2] and in experiment [3] was inactive. For the same molecule, the Potency result in [4], in experiment [5], in [6] and in experiment [7] was “inactive” throughout.
In the case of `CNCc1ccccc1`, the Potency entry in experiment [4], in [5], in experiment [6] and in experiment [8] was “inactive” throughout.
With `Cc1ccc2c(c1)c1c3n2CCNC3CCC1` (centres undefined), the outcome in experiment [2] and in experiment [3] was inactive. The Potency entry in experiment [4], in [5] and in [6] was “inactive” each time.
For `CC(=O)Nc1ncc([N+](=O)[O-])s1`, the outcome in [1], in experiment [2] and in experiment [3] was inactive. In addition, the Potency result in experiment [5], in [6], in experiment [7] and in experiment [8] was “inactive” throughout.
Turning to `C=CCOc1c(Br)cc(Br)cc1Br`, the result in [1] and in experiment [2] was inactive. Besides, the Potency result in [4], in [5], in experiment [7] and in [8] was “inactive” each time.
Turning to `CCOC(=O)C(=O)c1csc(NC=O)n1`, the outcome in experiment [1], in experiment [2] and in experiment [3] was inactive. Further, the Potency entry in experiment [4], in experiment [7] and in [8] was “inactive” in each case.
`FC(F)(F)c1ccc(Cl)cc1Cl`: the molecule was called inactive in experiment [2] and in [3]. For the same molecule, the Potency result in [4], in experiment [5], in [6], in experiment [7] and in [8] was “inactive” each time.
On to `NC(=O)C1(N2CCCCC2)CCN(CCCC(=O)c2ccc(F)cc2)CC1`, for which the outcome in experiment [1], in experiment [2] and in experiment [3] was inactive. The Potency result in experiment [4], in experiment [5], in experiment [6] and in [7] was “inactive” each time.
Turning to `O=C1OC(=O)c2ccccc21`, the result in [1], in experiment [2] and in experiment [3] was inactive. The Potency result in [4], in experiment [6] and in [7] was “inactive” in each case. For the same molecule, the Potency in [5] was 60.8 µM (active).
In the case of `O=C(O)/C=C/c1ccccc1`, the outcome in experiment [1], in [2] and in [3] was inactive. Besides, the Potency result in experiment [4], in experiment [5], in experiment [6], in experiment [7] and in [8] was “inactive” in each case.
For `CC(=O)OC(C)(C)Cc1ccccc1`, the molecule was classed as inactive in experiment [2] and in experiment [3]. In addition, the Potency result in experiment [4], in experiment [5], in [6], in experiment [7] and in experiment [8] was “inactive” each time.
For the molecule `FC(F)(F)/C(=N\OCC1OCCO1)c1ccc(Cl)cc1`, the result in experiment [1], in experiment [2] and in experiment [3] was inactive. For the same molecule, the Potency entry in experiment [4], in [5], in [6], in [7] and in [8] was “inactive” throughout.
Consider `CCN1CN(CC)CN(CC)C1`, for which the result in experiment [1], in experiment [2] and in [3] was inactive. In addition, the Potency result in experiment [4], in experiment [5], in experiment [6] and in experiment [8] was “inactive” each time.
Turning to `CC1(N)CCC(C(C)(C)N)CC1` (centres undefined), the call in experiment [2] and in [3] was inactive. For the same molecule, the Potency entry in experiment [4], in [6] and in [7] was “inactive” throughout.
In the case of `CC(=O)c1ccc(OCC(=O)N2CCCCC2)cc1`, the outcome in experiment [1], in experiment [2] and in experiment [3] was inactive. Moreover, the Potency result in experiment [4], in [5], in [6] and in experiment [7] was “inactive” throughout.
With `CC(C)SCc1ccco1`, the result in experiment [1] was inactive. Besides, the Potency result in [4], in experiment [5], in experiment [6], in experiment [7] and in experiment [8] was “inactive” throughout.
`C[C@H]1O[C@H](O[C@H]2[C@H](O)[C@@H](O)[C@@H](O[C@H]3[C@H](O)[C@@H](O)[C@H](O)O[C@@H]3CO)O[C@@H]2CO)[C@H](O)[C@@H](O)[C@@H]1N[C@H]1C=C(CO)[C@@H](O)[C@H](O)[C@H]1O`: the Potency result in experiment [4], in [5], in experiment [6], in [7] and in experiment [8] was “inactive” each time.
With `CN(C)CCCNCCC#N`, the molecule was called inactive in experiment [9]. In addition, the Potency entry in experiment [4], in [5], in [6] and in experiment [8] was “inactive” throughout.
On to `Oc1ccccc1Cc1ccccc1O`, for which the result in [1], in experiment [2] and in experiment [3] was inactive. Further, in experiment [4], the Potency result is “inactive”. The Potency in experiment [6] is 27.3 µM (active).
With `CC(C)(c1ccc(Oc2ccc3c(c2)C(=O)OC3=O)cc1)c1ccc(Oc2ccc3c(c2)C(=O)OC3=O)cc1`, the outcome in experiment [1], in experiment [2] and in experiment [3] was inactive. The Potency result in [4], in [5], in experiment [6], in experiment [7] and in [8] was “inactive” in each case.
Consider `Cc1cccc(Nc2ccncc2S(=O)(=O)NC(=O)NC(C)C)c1`, for which the result in experiment [1], in experiment [2] and in experiment [3] was inactive. Also, the Potency result in experiment [4], in [5] and in [6] was “inactive” each time.
On to `C=C(C)C(=O)OC1CC(C)CC(C)(C)C1` (centres undefined), for which, in experiment [2], the molecule was classed as inactive. The Potency entry in experiment [4], in experiment [5], in experiment [6] and in experiment [7] was “inactive” in each case.
For `CCCCCC(=O)OCC`, the outcome in experiment [1], in experiment [2] and in [3] was inactive. Besides, the Potency result in experiment [4], in experiment [5], in experiment [6] and in experiment [8] was “inactive” each time.
